A selection: hits, their analogues and other compounds. The true share with any hit is near 2.4%.
D2 ag-1: D2 dopamine receptor (human) agonism; P14416; HEK293 T-REx D2 cells, calcium flux agonist mode; activation, % at 2 µM; 340,000 tested, 0.53% active; AID 485358;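 active = activation over 3 SD above normal in the single-dose calcium agonist read, cut at about 30% in these data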; also: 0% is about no effect
Target sequence (P14416 whole entry, looked up): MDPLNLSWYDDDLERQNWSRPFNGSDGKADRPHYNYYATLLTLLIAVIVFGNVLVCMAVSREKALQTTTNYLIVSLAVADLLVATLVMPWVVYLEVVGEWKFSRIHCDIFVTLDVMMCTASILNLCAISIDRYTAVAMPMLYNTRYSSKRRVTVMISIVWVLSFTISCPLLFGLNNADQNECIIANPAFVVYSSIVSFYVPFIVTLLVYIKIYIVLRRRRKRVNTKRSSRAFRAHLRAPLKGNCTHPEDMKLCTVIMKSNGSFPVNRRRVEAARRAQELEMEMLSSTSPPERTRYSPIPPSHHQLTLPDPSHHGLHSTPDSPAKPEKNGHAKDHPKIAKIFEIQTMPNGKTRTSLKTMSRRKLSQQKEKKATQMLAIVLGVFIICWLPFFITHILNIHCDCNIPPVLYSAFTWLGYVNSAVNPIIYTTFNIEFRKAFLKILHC
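Tetracycline-induced HEK293 T-REx cells with force-coupled D2 receptor, plated overnight at 30 C, loaded with no-wash calcium dye. After a 10 s baseline, compound was pin-added and calcium flux read kinetically for 180 s; calcium rises flagged agonists.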
D2 antagonist: antagonizes the human D2 dopamine receptor; P14416; HEK293 TREx D2 cells, calcium flux, dopamine EC80; inhibition, % at 10 µM; 340,000 tested, 2% active; in the data active = inhibition above about 30%; inactive = below that, where a call was filed; also: 0% is about no effect
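Antagonism is scored as inhibition of an EC80 dopamine-evoked calcium signal in a force-coupled, tetracycline-inducible HEK293 T-REx D2 line, with compound present 180 s before agonist.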
D2 ag-2: human D2 receptor agonism in beta-arrestin assay. activation, % (test concentration not listed). AID 624465. DiscoveRx PathHunter D2 beta-arrestin, luminescence, 90 min; 100% = 57 uM dopamine signal. 360,000 tested, 0.084% active; in the data active = activation above about 40%; inconclusive = between about 15% and that limit
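Agonist mode: compounds alone added to overnight-plated D2 PathHunter cells for 90 min at 37 C, with 57 uM final dopamine (EC100) defining full response. Beta-arrestin recruitment detected by chemiluminescent reagent, read after 1 h at ambient temperature.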
D2 PAM-1: positively modulates the human D2 dopamine receptor allosterically. potentiation, % at 10 µM. HEK293 T-REx D2, calcium flux, EC20 dopamine potentiation. P14416. 340,000 tested, 0.34% active;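 active = potentiation over 3 SD above the plate norm, cut at about 30% in these data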; also: 0% is about no effect
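Tetracycline-induced Hek293 Trex D2 cells, force-coupled to calcium, loaded with no-wash calcium dye. Compound added with 180 s kinetic read for agonism, then EC20 dopamine and a further 180 s read for potentiation.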
D2 PAM-2: human D2 receptor positive allosteric modulation. P14416. DiscoveRx D2 beta-arrestin cells, luminescence, 90 min; 100% = 57 uM dopamine signal. potentiation, % (concentration not given with the values). 360,000 tested, 0.23% active. AID 624464; in the data active = potentiation above about 50%; inconclusive = mostly about 30% to 49%
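D2 cells co-treated with compound plus 50 nM dopamine (EC20) for 90 min at 37 deg C to detect potentiation. Beta-arrestin recruitment was read as enzyme-fragment luminescence after 1 h at ambient temperature. Full response was set by 57 uM dopamine.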
D3 arrestin ag: confirmation of human D3 dopamine receptor agonists, beta-arrestin; shares compounds with D2 ag-1; DiscoveRx D3 beta-arrestin cells, luminescence, 90 min; Potency, µM (titrated, usually from 76.9 µM), without a hit: at the top dose activation, most hits filed as activators; 2,300 tested, 4% active;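 also: potency is read from the fitted curve at half-maximal effect; 100% = dopamine control response; nearly all actives have a fitted effect of over 70% in size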
D2 ag-3: D2 receptor agonism, beta-arrestin counterscreen | shares compounds with D2 ag-1 | DiscoveRx PathHunter D2 beta-arrestin, luminescence, 90 min; response scale: percent relative to full dopamine signal | Potency, µM (series often up to 76.9 µM), without a hit: at the top dose activation, most hits filed as activators | 2,300 tested, 5.9% active; also: potency is read from the fitted curve at half-maximal effect; % of control where 0% means no effect; nearly all actives have a fitted effect of over 70% in size
An asterisk follows results filed as active; ? = inconclusive; . = no result given. Unless noted, calls follow the shape of the dose curve; as a rule, active = well fitted activation curve with a large enough effect; inconclusive = small, poorly fitted or top-dose-only effect; inactive = flat fitted curve, though single readings scatter.

SMILES	D2 ag-1	D2 antagonist	D2 ag-2	D2 PAM-1	D2 PAM-2	D3 arrestin ag	D2 ag-3
COc1ccccc1CNC(=O)C1CCN(S(=O)(=O)c2c(C)noc2/C=C/c2cccs2)CC1	0	.	.	-4	.	.	.
Cc1cc(C)nc(N2CCN(c3nc(C)cc(C)n3)CC2)n1	-1	0	.	-5	.	.	.
Oc1sc(C=Nc2ccc(F)cc2)c2ccccc12	-1	-9	-1	6	?	.	.
COCCNC(=O)C1CCCN(S(=O)(=O)c2ccc3c(ccn3C)c2)C1 (stereo not given)	-1	.	.	9	.	.	.
COc1ccccc1NC(=O)CN1CCN(C(=O)c2ccco2)CC1	.	.	7	.	-21	?	13%
COC(=O)c1cc(S(=O)(=O)NCCN2CCN(c3ccccc3F)CC2)c[nH]1	1	73*	-5	0	-36	17%	7%
CN(C)c1ccc(S(=O)(=O)N2CCCCC2)cc1NC(=O)C1CSC2(C)CCC(=O)N12 (stereo not given)	0	-3	-1	4	-4	0%	-2%
CC(COc1ccccc1)NC(C)C(O)c1ccc(O)cc1 (stereo not given)	77*	90*	13	-27	-21	2%	16%
CCn1c(=O)c(CCC(=O)N2CCN(c3ccccn3)CC2)c(C)c2c(C)nn(-c3ccccc3)c21	15	8	6	5	-4	22%	13%
COc1cc(O)ccc1-c1nc2cc(C)ccn2c1Nc1ccccc1C	0	.	.	6	.	.	.
COCc1ccc(-c2ccc3c(c2)c(C#Cc2ccsc2)c(-c2cc(OC)cc(OC)c2)n3C)cc1	1	-20	-1	-8	-4	-5%	-4%
COc1ccc(/C=N/NC(=O)c2cc(-c3ccccc3OC)nc3ccccc23)cc1COC(C)=O	-1	2	-2	1	-33	.	.
CC1(C)OC(=O)C=C[C@]2(C)[C@H]3CC[C@@]4(C)[C@H](C(=O)O)OC(=O)[C@H]5O[C@]54[C@]3(C)C(=O)C[C@@H]12	0	11	-2	16	-9	-5%	-4%
Cc1cc2nc(-c3ccc(Br)cc3)cc(C(F)(F)F)n2n1	-1	.	.	-2	.	.	.
CC(CCc1ccccc1)NC(=O)c1ccccc1 (stereo not given)	.	.	-3	-8	-5	.	.
CCOc1ccccc1-c1nc(C(N)=O)c2c(n1)n(-c1ccc3c(c1)OCO3)c(=O)n2C	-1	.	.	-5	.	.	.
CC(C)(C)c1ccc(C(=O)N2CCN(CCNC(=O)C(=O)NCc3ccc(Cl)cc3)CC2)cc1	0	27	-2	4	5	2%	15%
COc1cc(C)c(NC(=O)C(=S)NCCc2ccccc2)cc1C	5	-11	1	9	1	10%	24%
CCOC(=O)c1c(C)nn(-c2ccc(NC(=O)/C=C/C(=O)O)cc2)c1C	0	-20	1	9	4	.	.
CC(=O)c1ccc(S(=O)(=O)N2CCN(CCOc3ccc(Br)cc3)CC2)cc1	1	-6	2	0	-3	.	.
O=C(COc1ccccc1F)Nc1ccccc1C(=O)OCc1cc(=O)n2nc(C3CC3)sc2n1	-2	.	.	-3	.	.	.
O=C(Nc1cccc(S(=O)(=O)N2CCCCC2)c1)C1CCCN1S(=O)(=O)c1ccccc1F (stereo not given)	5	22	3	-6	25	1%	16%
CC(C)COC(=O)n1c(SCC(N)=O)nc2ccccc21	-2	-21	-2	1	-19	.	.
COc1cccc(S(=O)(=O)NCc2ccc(C(=O)N3CCN(c4ccccc4)CC3)cc2)c1	59*	56*	?	-16	5	-5%	?
O=C(c1cccs1)N1CCN(Cc2cn[nH]c2-c2ccc(F)cc2F)CC1	80*	53*	?	-26	7	?	?
O=C(CCCCCNC(=O)c1ccccc1Br)N=Nc1c(O)[nH]c2ccccc12	28	5	6	7	-7	-2%	5%

Compound activity as filed in PubChem.
